Shown are actives, neighbours in structure and some others; about 8.6% of the full set was active somewhere.
MARV entry inh – qHTS for Inhibitors of binding or entry into cells for Marburg Virus. Potency, µM (top dose mostly 49.2 µM), hits mostly inhibitors. actives 6.5% (n = 18,000). Marburg virus pseudotype entry/binding inhibition, cell-based. AID 720532, 2013
Lassa entry – qHTS for Inhibitors of binding or entry into cells for Lassa Virus; Lassa virus pseudotyped entry inhibition, cell-based qHTS; Potency, µM (doses to about 49.2 µM), usual class: inhibitors; actives 4.1% (n = 18,000); AID 720533, 2013
A number is an active result; – = inactive; ? = inconclusive; · = not tested or not shown; ! = a repeat was not active; [ ] = remark or other dose. Calls come from the whole dose curve; tested in HEK293 cells.

SMILES	MARV entry inh	Lassa entry
COc1cc(C(CCN2CCOCC2)c2c(OC)cc(OC)c3c(-c4ccccc4)cc(=O)oc23)cc(OC)c1OC (centres undefined)	10µM	4.5µM
COc1cc(OC)c2c(=O)c(-c3ccccc3)c(C)oc2c1OC	–	–
Cc1ccccc1CN1[C@@H](C)[C@@H](c2ccccc2)Oc2c(Cl)cccc2S1(=O)=O	–	–
CO[C@@]12C[C@@H](COC(=O)c3cncc(Br)c3)CN(C)[C@H]1Cc1cn(C)c3cccc2c13	–	–
CC(C)(C)c1ccc(C(O)CCCN2CCC(C(O)(c3ccccc3)c3ccccc3)CC2)cc1 (centres undefined)	?	16µM
O=C1c2ccccc2C(=O)C1c1ccc(F)cc1	–	–
COC(=O)N[C@@H](c1cccs1)C(C(C)=O)C(=O)OC (some centres undefined)	–[8.59 µM]	–[8.59 µM]
CN1CCN(c2nc3cc(C(F)(F)F)ccc3n3cccc23)CC1	28.2µM!	–
O[C@H](CC#CCOc1ccccc1)COCc1ccccc1	–[8.59 µM]	–[8.59 µM]
CSCC[C@H](C=O)NC(=O)[C@H](CC(C)C)NC(=O)[C@H](CC(C)C)NC(C)=O	?	–
O=C1C=C2C=C[C@@H]3C[C@@]2(O1)[C@H]1CCCCN31	14µM	?
ON=C1CCc2cc(-c3nc(C4CCNCC4)[nH]c3-c3ccncc3)ccc21	–	–
Cc1c(C(=O)N(C)C2CCCCC2)sc2nc3ccc(N)cc3n12	22µM	?
CC[C@H]1C[C@@H]2C[C@H]3c4[nH]c5ccc(OC)cc5c4CCN(C2)[C@@H]13	28µM	–
O=c1oc2ccccc2c(O)c1Cc1c(O)c2ccccc2oc1=O	–	7.9µM!
CSC[C@H]1CN(c2ccccc2)C(=O)[C@H]1CC(=O)Nc1ccccc1	–	–
CC[C@@H]1CN2CCc3cc(OC)c(OC)cc3[C@H]2C[C@@H]1C[C@H]1NCCc2cc(OC)c(OC)cc21	?	0.32µM
CC(=O)C1=C(C)N(Cc2ccccc2)C(=O)NC1c1cccc(C(F)(F)F)c1 (centres undefined)	–[8.59 µM]	–[8.59 µM]
O=S(=O)(NCCNC/C=C/c1ccc(Br)cc1)c1cccc2cnccc12	13µM	–
Cc1cc(C(=O)Nc2cccc(-c3nc(CNC(=O)c4ccccc4C(F)(F)F)c(C)o3)c2)c(C)o1	–	?
O[C@H]1CN(Cc2cccs2)[C@@H](c2ccccc2)C[C@H]1n1cc(C2CC2)nn1	–	–
O=C(O)CCc1nc2ccccc2[nH]1	–	–
NS(=O)(=O)c1ccc(Nc2ncc(-c3ccccc3)o2)cc1	–	–
COc1ccc(O[C@H]2C=C[C@@H](c3ccccc3)O[C@H]2COC(=O)CCC(C)=NO[C@@H](C)c2cc(-c3c(C)cc(C)cc3C)no2)cc1	–[8.59 µM]	–[8.59 µM]
Cc1ccc([S+](=O)([O-])N[C@@H]2COC(=O)CC=C[C@H](C)COC(=O)N[C@@H](C)C(=O)CC=C[C@H]2C)cc1	–[8.59 µM]	–[8.59 µM]
SMILES	MARV entry inh	Lassa entry
COCCN1C(=NCC(C)C)NC(c2ccccc2)C(C(=O)OC)=C1C (centres undefined)	–[8.59 µM]	·
CN1C2CCC1CC(OC(=O)C(O)c1ccccc1)C2 (centres undefined)	–	–
CCOC(=O)Nc1ccc2c(c1)N(C(=O)CCN1CCOCC1)c1ccccc1S2	–	–
CC=Cc1cc2ccccc2c2c(C(=O)OC)c(C(=O)OC)c(C(=O)OC)n12	?	–[8.59 µM]
NC(=NCc1ccccc1)NC(=O)c1nc(Cl)c(N)nc1N	25µM!	?
CCOC(=O)C1Oc2ccccc2C(C(=O)OC)=C1C(=O)OC (centres undefined)	–	–
C[C@]12C[C@@](C)(C=C1C=Cc1ccc(C(F)(F)F)cc1)C(=O)C[C@H]2c1ccc(C(F)(F)F)cc1	–[8.59 µM]	–[8.59 µM]
COc1cccc(-c2c[nH]c3c(NN=Cc4ccncc4)ncnc23)c1	?	–
CC(C(=O)OC1CC2CCC(C1)N2C)c1ccc(Br)cc1 (centres undefined)	28µM	–
COc1ccc2[nH]c(-c3cccc(F)c3)cc(=O)c2c1	?	–
COC(=O)[C@H]1O[C@@H](c2cc(OC)c(C)c(OC)c2O)[C@H](C)[C@@H](O)[C@@H]1C	–[8.59 µM]	·
CC(N)C(O)c1cccc(O)c1 (centres undefined)	–	–
CC(=O)Nc1c(N)[nH]c(=O)n(C)c1=O	–	–
CC1(C)CC(=O)C2=C(C1)O[C@@]1(CCCCN3C(=O)c4ccccc4C3=O)Cc3ccccc3[C@H]2O1	–[8.59 µM]	–[8.59 µM]
O=C(NCCCN1CCCCCC1)C(c1ccccc1)C1CCCCC1 (centres undefined)	10µM	?
O=c1[nH]c2ccccc2n1CCCN1CCC(n2c(=O)[nH]c3cc(Cl)ccc32)CC1	13µM!	?
CCC1=C[C@@H]2CN(C1)Cc1c([nH]c3ccccc13)[C@@](C(=O)OC)(c1cc3c(cc1OC)N(C)[C@H]1[C@@](O)(C(=O)OC)[C@H](OC(C)=O)[C@]4(CC)C=CCN5CC[C@]31[C@@H]54)C2	1.4µM!	13µM!
C[C@@H]1CCCN1[C@@H]1C[S+](=O)([O-])N[C@@H]1COCc1ccccc1	–	–
COc1c2c(c(C(=O)/C=C/C(C)=C/c3ccccc3)c3c1OCO3)CCN(C)C2	16µM	–
OCC1OC(n2cnc3c(=S)nc[nH]c32)C(O)C1O (centres undefined)	3.55µM	?
CCCCCC(=O)N1C[C@@H](O)[C@H](n2cc(C3CC3)nn2)C[C@H]1c1ccccc1	–	–
CCOC(=O)N1CCN(Cc2ccc3c(c2)CN(C(=O)c2cc(-c4ccccc4)on2)CCO3)CC1	–	?
COC(=O)C1=C(C)N(CC2CC2)C(=O)NC1c1ccccc1 (centres undefined)	–[8.59 µM]	–[8.59 µM]
CN1CCN(CCCN2c3ccccc3Sc3ccc(Cl)cc32)CC1	10µM	20µM!
CNc1ccc(-c2nc3ccccc3s2)cc1	7.08µM	10µM
SMILES	MARV entry inh	Lassa entry
CN(C)CC/C=C1\c2ccccc2Sc2ccc(Cl)cc21	11.2µM!	28.2µM!
COc1c2c(cc3c1OCO3)CCN(C)C2	–	–
CCOC(=O)CN1C(=O)NC(c2ccc(Br)cc2)C(C(C)=O)=C1C (centres undefined)	–[8.59 µM]	–[8.59 µM]
CC(CCN1CCCc2nc(C)c(C)cc21)=NO[C@@H](C)c1cc(-c2c(C)cc(C)cc2C)no1	–[8.59 µM]	–[8.59 µM]
COC(=O)N(C=Cc1ccc(OC)cc1)CCc1ccc(OC)c(OC)c1	–[8.59 µM]	–[8.59 µM]
COC1=CC23CCCN2CCc2cc4c(cc2C3C1O)OCO4 (centres undefined)	–	–
Cc1cc2c(c(=O)n1-c1ccccc1)[C@H]1O[C@](c3ccsc3)(Cc3ccccc31)O2	?	–[8.59 µM]
CCCNC(=O)OC[C@H]1O[C@H](CCON=C2C[C@@H](O)[C@@H](O)[C@@H]3[C@H]4C(=O)N(CC)C(=O)[C@@H]4CC[C@H]23)C=C[C@H]1Oc1ccc(OC)cc1	–[8.59 µM]	–[8.59 µM]
C#CCN1C(=O)[C@]2(OCCC=C[C@H]2C)c2c(Br)cccc21	?	–[8.59 µM]
CC(=O)N[C@@H](CC(C)C)C(=O)N[C@@H](CC(C)C)C(=O)N[C@H](C=O)CCCN=C(N)N	0.11µM	–
COC[C@H](c1ccc(C(F)(F)F)cc1)N1CCN(C2(C)CCN(C(=O)c3c(C)ncnc3C)CC2)C[C@H]1C	–	–
CCC1OC(=O)C[C@@H](O)[C@H](C)[C@@H](O[C@@H]2O[C@H](C)C[C@H](N(C)C)[C@H]2O)[C@@H](CC=O)C[C@@H](C)C(=O)/C=C/[C@]2(C)OC2C1C (some centres undefined)	8.91µM	25.1µM
O[C@H]1C[C@H](c2ccccc2)N(Cc2cccs2)C[C@H]1n1cc(-c2ccc(F)cc2)nn1	?	–
O=C(O)P(=O)(O)O	–	–
C[C@@H]1O[C@H](O[C@H]2C[C@@H](O)[C@@]3(CO)[C@H]4[C@@H](O)C[C@]5(C)[C@@H](C6=CC(=O)OC6)CC[C@]5(O)[C@H]4CC[C@]3(O)C2)[C@@H](O)[C@H](O)[C@@H]1O	?	3.2µM
